Source: the supplement of paper PMC10849652
Targets with a hit are over-represented here; the source holds about 7,900 in all. About 0.6% of all pairs of compound and target were hits. Values without a mark were called inactive.

Columns and labels:
Experiment in all cases: log2 fold change, soluble protein after heating vs DMSO (PISA); higher = thermal stabilisation; K562 cells, 10 uM, 30 min; active = over 0.2 and 3.5 SD of the protein, either way, in both replicates (recomputed)
[1] = compound: COC1=CC=C(C=C1)CN2C=CC3=C2C=C(C=C3)C(=O)NO
How it was run: (§1)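 Thermal stability values are relative to control samples and come from duplicates. They are expressed as log2 fold changes. For measurement, K562 cells (2×10^6 cells/mL) received 10 μM compound for 30 min, and aliquots were heated for 3 min over 48°C-58°C, pooled, and extracted at 4°C in PBS with 0.5% NP-40. Soluble protein, the supernatant after 21,000xg for 90 min, was quantified by TMTpro 16plex LC-MS/MS with equalised channel sums.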

filanesib = compound: CON(C)C(=O)N1N=C(c2cc(F)ccc2F)S[C@@]1(CCCN)c1ccccc1 [filanesib]
How it was run: as §1

zotarolimus = compound: CO[C@H]1C[C@@H]2CC[C@@H](C)[C@@](O)(O2)C(=O)C(=O)N2CCCC[C@H]2C(=O)O[C@H]([C@H](C)C[C@@H]2CC[C@H](n3cnnn3)[C@H](OC)C2)CC(=O)[C@H](C)/C=C(\C)[C@@H](O)[C@@H](OC)C(=O)[C@H](C)C[C@H](C)/C=C/C=C/C=C/1C [zotarolimus]
How it was run: as §1

idasanutlin = compound: COc1cc(C(=O)O)ccc1NC(=O)[C@@H]1N[C@@H](CC(C)(C)C)[C@](C#N)(c2ccc(Cl)cc2F)[C@H]1c1cccc(Cl)c1F [idasanutlin]
How it was run: as §1

alisertib = compound: COc1cc(Nc2ncc3c(n2)-c2ccc(Cl)cc2C(c2c(F)cccc2OC)=NC3)ccc1C(=O)O [alisertib]
How it was run: as §1

[2] = compound: COc1cc2nc(-c3cc(F)ccc3O)nc(N[C@@H]3CNC[C@H]3C(C)(C)O)c2cc1OC
How it was run: as §1

gefitinib = compound: COc1cc2ncnc(Nc3ccc(F)c(Cl)c3)c2cc1OCCCN1CCOCC1 [gefitinib]
How it was run: as §1

[3] = compound: COc1cccc2cc(-c3nc([C@H]4CC[C@H](C(=O)O)CC4)n4ncnc(N)c34)[nH]c12
How it was run: as §1

lapatinib = compound: CS(=O)(=O)CCNCc1ccc(-c2ccc3ncnc(Nc4ccc(OCc5cccc(F)c5)c(Cl)c4)c3c2)o1 [lapatinib]
How it was run: as §1

pictilisib = compound: CS(=O)(=O)N1CCN(Cc2cc3nc(-c4cccc5[nH]ncc45)nc(N4CCOCC4)c3s2)CC1 [pictilisib]
How it was run: as §1

[4] = compound: CS(=O)(=O)c1ccc(-c2cnc(N)c(C(=O)Nc3ccccc3)n2)cc1
How it was run: as §1

crizotinib = compound: C[C@@H](Oc1cc(-c2cnn(C3CCNCC3)c2)cnc1N)c1c(Cl)ccc(F)c1Cl [crizotinib]
How it was run: as §1

[5] = compound: C[C@@H]1COCCN1C2=NC(=NC(=C2)C3(CC3)S(=O)(=O)C)C4=C5C=CNC5=CC=C4
How it was run: as §1

[6] = compound: C[C@H](C1=CC=C(C=C1)C(=O)NC2=C3C=CNC3=NC=C2)N
How it was run: as §1

duvelisib = compound: C[C@H](Nc1ncnc2nc[nH]c12)c1cc2cccc(Cl)c2c(=O)n1-c1ccccc1 [duvelisib]
How it was run: as §1

gandotinib = compound: Cc1cc(Nc2cc(CN3CCOCC3)c3nc(C)c(Cc4ccc(Cl)cc4F)n3n2)n[nH]1 [gandotinib]
How it was run: as §1

tozasertib = compound: Cc1cc(Nc2cc(N3CCN(C)CC3)nc(Sc3ccc(NC(=O)C4CC4)cc3)n2)n[nH]1 [tozasertib]
How it was run: as §1

[7] = compound: Cc1cc(SCc2sc(-c3ccc(C(F)(F)F)cc3)nc2C)ccc1OCC(=O)O
How it was run: as §1

doramapimod = compound: Cc1ccc(-n2nc(C(C)(C)C)cc2NC(=O)Nc2ccc(OCCN3CCOCC3)c3ccccc23)cc1 [doramapimod]
How it was run: as §1

ispinesib = compound: Cc1ccc(C(=O)N(CCCN)[C@@H](c2nc3cc(Cl)ccc3c(=O)n2Cc2ccccc2)C(C)C)cc1 [ispinesib]
How it was run: as §1

Target: DCAF13 (UniProt Q9NV06)
UniProt Q9NV06, sequence (Q9NV06 whole entry, looked up): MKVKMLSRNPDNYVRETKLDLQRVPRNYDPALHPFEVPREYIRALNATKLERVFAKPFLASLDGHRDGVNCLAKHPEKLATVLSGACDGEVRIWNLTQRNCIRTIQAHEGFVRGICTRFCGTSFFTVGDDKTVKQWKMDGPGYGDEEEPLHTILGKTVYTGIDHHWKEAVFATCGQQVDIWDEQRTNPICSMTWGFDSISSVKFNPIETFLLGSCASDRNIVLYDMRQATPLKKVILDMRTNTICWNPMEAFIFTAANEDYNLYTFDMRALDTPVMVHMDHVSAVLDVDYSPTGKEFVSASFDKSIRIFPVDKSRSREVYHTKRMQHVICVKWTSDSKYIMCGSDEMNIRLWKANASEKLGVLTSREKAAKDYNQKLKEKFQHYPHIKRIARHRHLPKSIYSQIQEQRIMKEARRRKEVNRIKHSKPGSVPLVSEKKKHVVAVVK
- log2 fold change [1]: -0.083
- log2 fold change (filanesib): 0.333
- log2 fold change (zotarolimus): -0.01
- log2 fold change (idasanutlin): 0.17
- log2 fold change (alisertib): -0.067
- log2 fold change [2]: -0.047
- log2 fold change (gefitinib): -0.063
- log2 fold change [3]: -0.112
- log2 fold change (lapatinib): 0.083
- log2 fold change (pictilisib): -0.103
- log2 fold change [4]: -0.086
- log2 fold change (crizotinib): 0.067
- log2 fold change [5]: -0.538 (active)
- log2 fold change [6]: 0.273
- log2 fold change (duvelisib): -0.105
- log2 fold change (gandotinib): 0.221
- log2 fold change (tozasertib): 0.007
- log2 fold change [7]: -0.033
- log2 fold change (doramapimod): 0.173
- log2 fold change (ispinesib): -0.1

Target: DDX4 (UniProt Q9NQI0)
UniProt Q9NQI0, sequence (Q9NQI0 whole entry, looked up): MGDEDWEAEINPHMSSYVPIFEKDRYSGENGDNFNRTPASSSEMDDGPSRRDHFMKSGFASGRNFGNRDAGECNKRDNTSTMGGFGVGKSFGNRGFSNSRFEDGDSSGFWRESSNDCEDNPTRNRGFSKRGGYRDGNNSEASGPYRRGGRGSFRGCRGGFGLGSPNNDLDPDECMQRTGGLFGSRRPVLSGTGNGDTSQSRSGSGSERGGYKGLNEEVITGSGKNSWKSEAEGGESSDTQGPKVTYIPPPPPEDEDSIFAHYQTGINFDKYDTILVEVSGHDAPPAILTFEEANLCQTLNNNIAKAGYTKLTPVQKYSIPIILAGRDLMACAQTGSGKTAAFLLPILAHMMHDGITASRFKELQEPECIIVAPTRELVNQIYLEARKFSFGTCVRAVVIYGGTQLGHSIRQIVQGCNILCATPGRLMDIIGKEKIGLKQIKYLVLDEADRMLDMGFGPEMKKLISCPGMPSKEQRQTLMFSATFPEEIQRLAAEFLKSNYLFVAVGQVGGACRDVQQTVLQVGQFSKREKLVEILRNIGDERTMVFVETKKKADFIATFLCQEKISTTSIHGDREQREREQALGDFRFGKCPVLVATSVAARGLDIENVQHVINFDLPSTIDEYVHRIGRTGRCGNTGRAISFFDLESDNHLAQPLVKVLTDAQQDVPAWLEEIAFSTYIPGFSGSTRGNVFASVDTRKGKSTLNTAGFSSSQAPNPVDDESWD
- log2 fold change [1]: -0.474
- log2 fold change (filanesib): 0.186
- log2 fold change (zotarolimus): 0.004
- log2 fold change (idasanutlin): 0.42
- log2 fold change (alisertib): 0.172
- log2 fold change [2]: 0.368
- log2 fold change (gefitinib): 0.048
- log2 fold change [3]: -0.715
- log2 fold change (lapatinib): -0.399
- log2 fold change (pictilisib): 0.17
- log2 fold change [4]: 0
- log2 fold change (crizotinib): 0.018
- log2 fold change [5]: 0.013
- log2 fold change [6]: 0.544
- log2 fold change (duvelisib): 0.265
- log2 fold change (gandotinib): 0.112
- log2 fold change (tozasertib): -0.042
- log2 fold change [7]: -0.232
- log2 fold change (doramapimod): -0.021
- log2 fold change (ispinesib): -0.529

Target: EPHX2 (UniProt P34913)
UniProt P34913, sequence (P34913 whole entry, looked up): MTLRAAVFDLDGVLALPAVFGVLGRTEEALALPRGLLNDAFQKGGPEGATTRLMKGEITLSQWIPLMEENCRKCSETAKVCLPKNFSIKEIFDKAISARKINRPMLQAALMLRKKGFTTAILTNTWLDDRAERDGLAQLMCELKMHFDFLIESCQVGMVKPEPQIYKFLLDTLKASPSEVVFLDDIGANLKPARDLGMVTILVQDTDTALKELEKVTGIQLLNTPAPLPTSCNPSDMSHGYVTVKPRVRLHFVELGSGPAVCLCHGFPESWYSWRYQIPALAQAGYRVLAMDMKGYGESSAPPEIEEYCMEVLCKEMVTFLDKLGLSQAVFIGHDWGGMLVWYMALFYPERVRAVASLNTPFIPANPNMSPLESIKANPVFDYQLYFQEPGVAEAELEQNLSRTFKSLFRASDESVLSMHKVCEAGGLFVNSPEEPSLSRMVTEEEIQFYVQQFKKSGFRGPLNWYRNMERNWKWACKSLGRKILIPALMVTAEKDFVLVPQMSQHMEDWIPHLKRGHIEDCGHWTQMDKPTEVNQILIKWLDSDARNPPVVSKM
- log2 fold change [1]: -0.019
- log2 fold change (filanesib): -0.096
- log2 fold change (zotarolimus): -0.017
- log2 fold change (idasanutlin): -0.089
- log2 fold change (alisertib): -0.053
- log2 fold change [2]: -0.009
- log2 fold change (gefitinib): 0
- log2 fold change [3]: 0.055
- log2 fold change (lapatinib): -0.041
- log2 fold change (pictilisib): 0.062
- log2 fold change [4]: 0.036
- log2 fold change (crizotinib): 0.169
- log2 fold change [5]: 0.194
- log2 fold change [6]: -0.019
- log2 fold change (duvelisib): 0.029
- log2 fold change (gandotinib): -0.018
- log2 fold change (tozasertib): 0.144
- log2 fold change [7]: -0.032
- log2 fold change (doramapimod): -0.016
- log2 fold change (ispinesib): -0.01

Target: CTSH (UniProt P09668)
UniProt P09668, sequence (P09668 whole entry, looked up): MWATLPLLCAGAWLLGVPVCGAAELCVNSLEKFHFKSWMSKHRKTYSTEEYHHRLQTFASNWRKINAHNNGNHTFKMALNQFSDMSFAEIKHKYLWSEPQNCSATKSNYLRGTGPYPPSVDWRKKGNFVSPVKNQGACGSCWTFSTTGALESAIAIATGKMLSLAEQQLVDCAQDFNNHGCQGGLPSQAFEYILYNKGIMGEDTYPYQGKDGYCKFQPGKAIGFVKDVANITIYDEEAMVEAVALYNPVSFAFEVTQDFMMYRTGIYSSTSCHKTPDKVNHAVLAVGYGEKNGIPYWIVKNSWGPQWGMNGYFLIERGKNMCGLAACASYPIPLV
- log2 fold change [1]: 0.066
- log2 fold change (filanesib): -0.072
- log2 fold change (zotarolimus): -0.046
- log2 fold change (idasanutlin): 0.029
- log2 fold change (alisertib): -0.06
- log2 fold change [2]: 0.021
- log2 fold change (gefitinib): 0.025
- log2 fold change [3]: 0.084
- log2 fold change (lapatinib): 0.018
- log2 fold change (pictilisib): 0.019
- log2 fold change [4]: 0.032
- log2 fold change (crizotinib): -0.249 (active)
- log2 fold change [5]: 0.074
- log2 fold change [6]: -0.02
- log2 fold change (duvelisib): -0.034
- log2 fold change (gandotinib): 0.031
- log2 fold change (tozasertib): -0.068
- log2 fold change [7]: -0.068
- log2 fold change (doramapimod): 0.023
- log2 fold change (ispinesib): -0.221

Target: CUX1 isoform 3 (UniProt P39880)
UniProt P39880, sequence (P39880 whole entry, looked up): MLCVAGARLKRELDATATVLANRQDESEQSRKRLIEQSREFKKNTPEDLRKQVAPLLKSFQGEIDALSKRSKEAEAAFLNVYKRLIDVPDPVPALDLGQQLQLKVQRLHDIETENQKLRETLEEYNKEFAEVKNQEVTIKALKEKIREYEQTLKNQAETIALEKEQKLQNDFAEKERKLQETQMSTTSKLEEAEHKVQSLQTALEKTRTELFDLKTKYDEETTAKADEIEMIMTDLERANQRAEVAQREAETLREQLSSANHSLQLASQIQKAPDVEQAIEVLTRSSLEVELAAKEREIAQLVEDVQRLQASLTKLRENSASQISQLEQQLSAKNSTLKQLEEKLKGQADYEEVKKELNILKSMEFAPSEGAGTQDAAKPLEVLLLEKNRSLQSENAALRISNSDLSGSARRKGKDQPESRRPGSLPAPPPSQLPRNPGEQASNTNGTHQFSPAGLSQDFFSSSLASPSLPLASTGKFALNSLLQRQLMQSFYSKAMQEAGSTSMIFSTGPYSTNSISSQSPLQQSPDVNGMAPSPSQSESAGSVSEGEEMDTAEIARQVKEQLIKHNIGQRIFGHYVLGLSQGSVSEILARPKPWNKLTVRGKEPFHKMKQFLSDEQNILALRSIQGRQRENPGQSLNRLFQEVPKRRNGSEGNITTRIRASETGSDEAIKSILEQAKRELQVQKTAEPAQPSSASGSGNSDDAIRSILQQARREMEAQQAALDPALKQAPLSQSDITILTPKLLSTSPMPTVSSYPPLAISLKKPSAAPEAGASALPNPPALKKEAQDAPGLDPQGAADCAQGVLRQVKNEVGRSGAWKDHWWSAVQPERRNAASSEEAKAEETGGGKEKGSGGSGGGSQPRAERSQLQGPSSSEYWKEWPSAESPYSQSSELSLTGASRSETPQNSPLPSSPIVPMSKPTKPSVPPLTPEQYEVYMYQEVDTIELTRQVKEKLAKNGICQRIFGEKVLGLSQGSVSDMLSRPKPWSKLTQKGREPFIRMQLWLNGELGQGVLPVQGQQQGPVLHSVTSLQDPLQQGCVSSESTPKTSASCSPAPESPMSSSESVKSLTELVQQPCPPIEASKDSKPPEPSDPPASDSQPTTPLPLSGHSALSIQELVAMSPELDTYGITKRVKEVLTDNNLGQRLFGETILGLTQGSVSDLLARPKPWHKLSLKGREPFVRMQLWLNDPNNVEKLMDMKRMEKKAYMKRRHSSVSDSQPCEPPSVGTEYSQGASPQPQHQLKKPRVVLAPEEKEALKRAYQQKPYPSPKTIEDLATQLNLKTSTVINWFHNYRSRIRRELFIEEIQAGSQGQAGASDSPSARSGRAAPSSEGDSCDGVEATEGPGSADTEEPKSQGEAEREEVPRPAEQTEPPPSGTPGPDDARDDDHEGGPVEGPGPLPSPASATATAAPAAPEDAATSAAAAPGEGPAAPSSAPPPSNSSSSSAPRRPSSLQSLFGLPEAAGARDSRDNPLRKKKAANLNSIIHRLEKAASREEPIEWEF
- log2 fold change [1]: 0.068
- log2 fold change (filanesib): 0.001
- log2 fold change (zotarolimus): -0.002
- log2 fold change (idasanutlin): 0.012
- log2 fold change (alisertib): -0.047
- log2 fold change [2]: -0.024
- log2 fold change (gefitinib): 0.009
- log2 fold change [3]: 0.008
- log2 fold change (lapatinib): 0.013
- log2 fold change (pictilisib): 0.054
- log2 fold change [4]: 0.02
- log2 fold change (crizotinib): -0.023
- log2 fold change [5]: 0.086
- log2 fold change [6]: -0.002
- log2 fold change (duvelisib): 0.064
- log2 fold change (gandotinib): -0.048
- log2 fold change (tozasertib): 0.029
- log2 fold change [7]: -0.026
- log2 fold change (doramapimod): 0.019
- log2 fold change (ispinesib): -0.101

Target: CTSB (UniProt P07858)
- log2 fold change [1]: 0.044
- log2 fold change (filanesib): -0.16
- log2 fold change (zotarolimus): 0.044
- log2 fold change (idasanutlin): 0.032
- log2 fold change (alisertib): 0.007
- log2 fold change [2]: -0.006
- log2 fold change (gefitinib): 0.024
- log2 fold change [3]: 0.03
- log2 fold change (lapatinib): -0.016
- log2 fold change (pictilisib): 0.043
- log2 fold change [4]: 0.048
- log2 fold change (crizotinib): -0.508 (active)
- log2 fold change [5]: 0.057
- log2 fold change [6]: -0.042
- log2 fold change (duvelisib): 0.016
- log2 fold change (gandotinib): 0.006
- log2 fold change (tozasertib): -0.006
- log2 fold change [7]: 0.015
- log2 fold change (doramapimod): -0.014
- log2 fold change (ispinesib): -0.403 (active)

Target: FAAP100 (UniProt Q0VG06)
UniProt Q0VG06, sequence (Q0VG06 whole entry, looked up): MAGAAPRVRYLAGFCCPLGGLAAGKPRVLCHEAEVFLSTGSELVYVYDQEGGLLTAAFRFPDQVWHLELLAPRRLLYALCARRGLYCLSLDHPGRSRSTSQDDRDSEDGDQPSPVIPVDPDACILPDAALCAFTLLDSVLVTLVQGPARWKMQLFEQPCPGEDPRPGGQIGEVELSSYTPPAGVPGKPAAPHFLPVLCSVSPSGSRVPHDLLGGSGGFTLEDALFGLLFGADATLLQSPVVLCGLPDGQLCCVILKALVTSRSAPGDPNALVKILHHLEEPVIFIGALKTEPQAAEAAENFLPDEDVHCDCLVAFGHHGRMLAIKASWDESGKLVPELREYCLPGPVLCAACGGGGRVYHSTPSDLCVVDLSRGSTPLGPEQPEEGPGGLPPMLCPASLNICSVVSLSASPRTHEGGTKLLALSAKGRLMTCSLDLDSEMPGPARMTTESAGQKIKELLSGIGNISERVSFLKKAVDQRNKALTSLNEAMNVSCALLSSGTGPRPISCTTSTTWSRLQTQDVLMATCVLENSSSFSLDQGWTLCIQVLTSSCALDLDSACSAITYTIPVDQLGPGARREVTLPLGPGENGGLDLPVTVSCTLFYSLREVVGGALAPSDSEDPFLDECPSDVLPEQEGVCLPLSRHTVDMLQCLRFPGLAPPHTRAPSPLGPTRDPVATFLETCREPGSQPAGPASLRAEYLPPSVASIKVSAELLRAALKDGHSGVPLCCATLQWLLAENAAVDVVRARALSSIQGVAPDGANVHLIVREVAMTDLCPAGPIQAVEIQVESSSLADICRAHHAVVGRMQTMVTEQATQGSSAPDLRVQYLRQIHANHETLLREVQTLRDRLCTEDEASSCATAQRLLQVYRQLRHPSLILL
- log2 fold change [1]: -0.008
- log2 fold change (filanesib): -0.012
- log2 fold change (zotarolimus): -0.025
- log2 fold change (idasanutlin): 0.055
- log2 fold change (alisertib): -0.044
- log2 fold change [2]: -0.095
- log2 fold change (gefitinib): 0.036
- log2 fold change [3]: 0.004
- log2 fold change (lapatinib): 0.011
- log2 fold change (pictilisib): -0.067
- log2 fold change [4]: -0.043
- log2 fold change (crizotinib): -0.027
- log2 fold change [5]: 0.142
- log2 fold change [6]: -0.051
- log2 fold change (duvelisib): 0.041
- log2 fold change (gandotinib): -0.096
- log2 fold change (tozasertib): -0.023
- log2 fold change [7]: -0.077
- log2 fold change (doramapimod): 0.033
- log2 fold change (ispinesib): -0.006

Target: DBN1 isoform 3 (UniProt Q16643)
- log2 fold change [1]: 0.012
- log2 fold change (filanesib): 0.182
- log2 fold change (zotarolimus): 0.074
- log2 fold change (idasanutlin): 0.061
- log2 fold change (alisertib): -0.023
- log2 fold change [2]: -0.024
- log2 fold change (gefitinib): 0.05
- log2 fold change [3]: 0.084
- log2 fold change (lapatinib): -0.041
- log2 fold change (pictilisib): -0.111
- log2 fold change [4]: -0.063
- log2 fold change (crizotinib): 0.088
- log2 fold change [5]: -0.075
- log2 fold change [6]: 0.044
- log2 fold change (duvelisib): -0.097
- log2 fold change (gandotinib): -0.009
- log2 fold change (tozasertib): 0.158
- log2 fold change [7]: -0.02
- log2 fold change (doramapimod): 0.02
- log2 fold change (ispinesib): 0.071
